# According to paper PMC5540273 (PLoS ONE, 2017):
# Where two headings read alike, the source gives them in different places.
# Tests used:
# Conditions in all cases: n = 1
# [1] = tested on: T1, RSK2(Kin.Dom.2-C-terminal)
# T1 construct: gene RPS6KA3
# [2] = tested on: T2, RSK3(Kin.Dom.1-N-terminal)
# T2 construct: gene RPS6KA2
# [3] = tested on: T3, RSK3(Kin.Dom.2-C-terminal)
# T3 construct: gene RPS6KA2
# [4] = tested on: T4, RSK4(Kin.Dom.1-N-terminal)
# T4 construct: gene RPS6KA6
# [5] = tested on: T5, RSK4(Kin.Dom.2-C-terminal)
# T5 construct: gene RPS6KA6
# S6K1 = tested on: S6K1
# SBK1 = tested on: SBK1
# SGK2 = tested on: SGK2
# SGK3 = tested on: SGK3
# SGK = tested on: SGK
# SIK2 = tested on: SIK2
# SIK = tested on: SIK
# SLK = tested on: SLK
# SNARK = tested on: T6, SNARK
# T6 construct: gene NUAK2
# SNRK = tested on: SNRK
# SRC = tested on: SRC
# SRMS = tested on: SRMS
# SRPK1 = tested on: SRPK1
# SRPK2 = tested on: SRPK2
# SRPK3 = tested on: SRPK3
# [6] = concentration: 1 μM, replicates: in singlicate
# 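Note: KINOMEscan kinase panel screen.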
smiles,measurement,setting,value
Cl.NC(=O)c1cccc(Nc2nccc(Nc3ccc(Oc4cccc(Cl)c4)c(Cl)c3)n2)c1 [GW659008],%Inh,[1]; [6],16%
same,%Inh,[2]; [6],0%
same,%Inh,[3]; [6],18%
same,%Inh,[4]; [6],0%
same,%Inh,[5]; [6],19%
same,%Inh,S6K1; [6],0%
same,%Inh,SBK1; [6],0%
same,%Inh,SGK2; [6],0%
same,%Inh,SGK3; [6],0%
same,%Inh,SGK; [6],0%
same,%Inh,SIK2; [6],5%
same,%Inh,SIK; [6],12%
same,%Inh,SLK; [6],32%
same,%Inh,SNARK; [6],0%
same,%Inh,SNRK; [6],0%
same,%Inh,SRC; [6],25%
same,%Inh,SRMS; [6],37%
same,%Inh,SRPK1; [6],0%
same,%Inh,SRPK2; [6],0%
same,%Inh,SRPK3; [6],13%
CCn1c(-c2ccccn2)nc2cnccc21 [SB-736398],%Inh,[1]; [6],32%
same,%Inh,[2]; [6],5%
same,%Inh,[3]; [6],0%
same,%Inh,[4]; [6],1%
same,%Inh,[5]; [6],0%
same,%Inh,S6K1; [6],7%
same,%Inh,SBK1; [6],0%
same,%Inh,SGK2; [6],2%
same,%Inh,SGK3; [6],0%
same,%Inh,SGK; [6],3%
same,%Inh,SIK2; [6],3%
same,%Inh,SIK; [6],0%
same,%Inh,SLK; [6],8%
same,%Inh,SNARK; [6],0%
same,%Inh,SNRK; [6],0%
same,%Inh,SRC; [6],79%
same,%Inh,SRMS; [6],0%
same,%Inh,SRPK1; [6],0%
same,%Inh,SRPK2; [6],27%
same,%Inh,SRPK3; [6],5%
Cc1ccc(NC(=O)Nc2cccc(C(F)(F)F)c2)cc1 [GSK955403],%Inh,[1]; 1 µM,0%
same,%Inh,[2]; 1 µM,7%
same,%Inh,[3]; 1 µM,27%
same,%Inh,[4]; 1 µM,0%
same,%Inh,[5]; 1 µM,23%
same,%Inh,S6K1; 1 µM,2%
same,%Inh,SBK1; 1 µM,0%
same,%Inh,SGK2; 1 µM,7%
same,%Inh,SGK3; 1 µM,0%
same,%Inh,SGK; 1 µM,22%
same,%Inh,SIK2; 1 µM,0%
same,%Inh,SIK; 1 µM,0%
same,%Inh,SLK; 1 µM,5%
same,%Inh,SNARK; 1 µM,0%
same,%Inh,SNRK; 1 µM,0%
same,%Inh,SRC; 1 µM,15%
same,%Inh,SRMS; 1 µM,0%
same,%Inh,SRPK1; 1 µM,17%
same,%Inh,SRPK2; 1 µM,5%
same,%Inh,SRPK3; 1 µM,0%
O=c1cc(N2CCOCC2)nc2n(Cc3cccc(Cl)c3Cl)ccn12 [GSK2286295],%Inh,[1]; [6],8%
same,%Inh,[2]; [6],0%
same,%Inh,[3]; [6],28%
same,%Inh,[4]; [6],0%
same,%Inh,[5]; [6],1%
same,%Inh,S6K1; [6],0%
same,%Inh,SBK1; [6],9%
same,%Inh,SGK2; [6],14%
same,%Inh,SGK3; [6],9%
same,%Inh,SGK; [6],22%
same,%Inh,SIK2; [6],0%
same,%Inh,SIK; [6],0%
same,%Inh,SLK; [6],17%
same,%Inh,SNARK; [6],0%
same,%Inh,SNRK; [6],0%
same,%Inh,SRC; [6],3%
same,%Inh,SRMS; [6],0%
same,%Inh,SRPK1; [6],34%
same,%Inh,SRPK2; [6],0%
same,%Inh,SRPK3; [6],0%
COc1ccccc1-c1ccc2c(NC(=O)C3CC3)n[nH]c2n1 [SB-711239],%Inh,[1]; [6],7%
same,%Inh,[2]; [6],0%
same,%Inh,[3]; [6],0%
same,%Inh,[4]; [6],4%
same,%Inh,[5]; [6],22%
same,%Inh,S6K1; [6],7%
same,%Inh,SBK1; [6],68%
same,%Inh,SGK2; [6],4%
same,%Inh,SGK3; [6],3%
same,%Inh,SGK; [6],0%
same,%Inh,SIK2; [6],0%
same,%Inh,SIK; [6],3%
same,%Inh,SLK; [6],8%
same,%Inh,SNARK; [6],8%
same,%Inh,SNRK; [6],14%
same,%Inh,SRC; [6],6%
same,%Inh,SRMS; [6],0%
same,%Inh,SRPK1; [6],0%
same,%Inh,SRPK2; [6],31%
same,%Inh,SRPK3; [6],13%
